In PubChem BioAssay (NCATS):
Active and inactive are the calls of the source. Calls follow the shape of the dose curve; as a rule, active = well fitted curve in the direction sought with a large enough effect; inconclusive = small, poorly fitted or top-dose-only effect, or effect the other way, or another doubt; inactive = no such curve, though single readings can be large or run the other way.

Assay: Inducers of the Endoplasmic Reticulum Stress Response (ERSR) in human glioma: Validation (AID 504836); also: 0% is about no effect
Conditions: human glioma cells, ER stress response reporter; series mostly up to 38.3 µM; activation: at the top concentration
In short: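 ERSR induction read as luciferase luminescence (Bright-Glo, 10 min at room temperature) in stably transfected human U87-MG glioma cells exposed to compounds for 16 h, using GRP78 as sensor.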

SMILES	activation
NNCCc1ccccc1	-0.057% (inactive)
CC(C(=O)O)c1cccc(C(=O)c2ccccc2)c1 (stereo not given)	-1.11% (inactive)
Cc1oncc1C(=O)Nc1ccc(C(F)(F)F)cc1	-2.62% (inactive)
Cc1cn[nH]c1	-1.52% (inactive)
CN(C)[C@@H]1C(=O)C(C(N)=O)=C(O)[C@@]2(O)C(=O)C3=C(O)c4c(O)ccc(Cl)c4[C@@H](O)[C@H]3C[C@@H]12	-0.308% (inactive)
CNCCCN1c2ccccc2CCc2ccccc21	-1.95% (inactive)
CC(C)NCC(O)COc1ccc(CCOCC2CC2)cc1 (stereo not given)	-0.458% (inactive)
COC(=O)Nc1nc2ccc(C(=O)c3cccs3)cc2[nH]1	-2.66% (inactive)
CC(=O)[C@]1(O)Cc2c(O)c3c(c(O)c2[C@@H](O[C@H]2C[C@H](N)[C@H](O)[C@H](C)O2)C1)C(=O)c1ccccc1C3=O	-7.63% (inactive)
CCCC(CCC)C(=O)O	1.3% (inactive)
Nc1nc2c(ncn2COCCO)c(=O)[nH]1	-1.22% (inactive)
CCC1(c2ccccc2)C(=O)NCNC1=O	-2.39% (inactive)
CN1CCC(=C2c3ccccc3C=Cc3ccccc32)CC1	2.52% (inactive)
Cc1ccccc1N1C(=O)c2cc(S(N)(=O)=O)c(Cl)cc2NC1C (stereo not given)	-3.24% (inactive)
CCCN1C[C@H](CSC)C[C@@H]2c3cccc4[nH]cc(c34)C[C@H]21	-0.831% (inactive)
CC1=C(/C=C/C(C)=C/C=C/C(C)=C/C(=O)Nc2ccc(O)cc2)C(C)(C)CCC1	-5.47% (inactive)
CC(CN1c2ccccc2Sc2ccccc21)N(C)C (stereo not given)	0.728% (inactive)
CCCCc1oc2ccccc2c1C(=O)c1cc(I)c(OCCN(CC)CC)c(I)c1	-1.55% (inactive)

SMILES	activation
CN1CCN(CCCN2c3ccccc3Sc3ccc(Cl)cc32)CC1	-1.93% (inactive)
CC1=NS(=O)(=O)c2cc(Cl)ccc2N1	-1.96% (inactive)
CN(C)CCCN1c2ccccc2CCc2ccc(Cl)cc21	-1.42% (inactive)
Cc1c(OCC(F)(F)F)ccnc1CS(=O)c1nc2ccccc2[nH]1 (stereo not given)	1.18% (inactive)
O=C1NC(=O)C(c2ccccc2)(c2ccccc2)N1	2.61% (inactive)
CCN(CC)C(=S)SSC(=S)N(CC)CC	-11.4% (inactive)
O=C(c1ccccc1)c1ccc2n1CCC2C(=O)O (stereo not given)	-0.837% (inactive)
O=C1N=C(O)CN1/N=C/c1ccc(-c2ccc([N+](=O)[O-])cc2)o1	0.223% (inactive)
CC(C)OC(=O)C(C)(C)Oc1ccc(C(=O)c2ccc(Cl)cc2)cc1	1.96% (inactive)
C[C@H]1c2cccc(O)c2C(O)=C2C(=O)[C@]3(O)C(O)=C(C(N)=O)C(=O)[C@@H](N(C)C)[C@@H]3[C@@H](O)[C@@H]21	5.6% (inactive)
NC(=O)NO	-2.42% (inactive)
NC(=O)OCC(COC(N)=O)c1ccccc1	-3.55% (inactive)
O=C(O)COCCN1CCN(C(c2ccccc2)c2ccc(Cl)cc2)CC1 (stereo not given)	1.45% (inactive)
COC(=O)C1=C(C)NC(C)=C(C(=O)OCCN(C)Cc2ccccc2)C1c1cccc([N+](=O)[O-])c1 (stereo not given)	-4.69% (inactive)
O=C1CCc2cc(OCCCCc3nnnn3C3CCCCC3)ccc2N1	-0.449% (inactive)
COc1ccccc1OCC(O)CN1CCN(CC(=O)Nc2c(C)cccc2C)CC1 (stereo not given)	1.07% (inactive)
CN[C@H]1CC[C@@H](c2ccc(Cl)c(Cl)c2)c2ccccc21	-4.06% (inactive)
